Data on 28 compounds can be found in PubChem BioAssay.

Sequence of Left-right determination factor 2 (Homo sapiens) (O00292 whole entry, looked up): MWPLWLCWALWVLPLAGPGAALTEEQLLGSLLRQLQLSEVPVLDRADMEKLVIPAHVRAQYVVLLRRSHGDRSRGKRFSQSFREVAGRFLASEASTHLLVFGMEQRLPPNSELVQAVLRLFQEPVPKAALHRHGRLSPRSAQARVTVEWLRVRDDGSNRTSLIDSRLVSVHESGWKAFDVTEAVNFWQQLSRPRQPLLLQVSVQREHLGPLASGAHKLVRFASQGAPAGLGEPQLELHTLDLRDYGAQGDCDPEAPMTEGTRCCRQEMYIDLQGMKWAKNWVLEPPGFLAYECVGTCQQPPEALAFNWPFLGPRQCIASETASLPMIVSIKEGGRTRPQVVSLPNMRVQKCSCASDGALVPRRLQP

The assay has as its target Left-right determination factor 2 (Homo sapiens) (UniProt O00292). Kind of assay: LEFTY2 binders on small-molecule microarrays, primary screen, biochemical, small-molecule microarray, 635 nm fluorescence scan (AID 1110). The following applies: LEFTY2 binding, higher = more signal.
With `COC(=O)c1nc2oc1CC[C@@H](CO)NC(=O)N(C)Cc1cnnn1C[C@H](Cc1ccccc1)NC2=O`, the composite z-score was -1.07.
In the case of `CCOC(=O)C1=CC[C@@H](c2cccc(Cl)c2)N(S(=O)(=O)c2ccc(C)cc2)C1` it was -0.326; in that of `C=C(COC)/C(=C/C[C@H](OC(=O)c1ccncc1)c1ccccc1OCCO)c1cnc2ccccc2c1`, 0.76.
As to `C[C@@H]1ON(c2ccc(C(=O)OC(C)(C)C)cc2)[C@H](c2ccc(O)cc2)[C@H]1C(=O)N1C(=O)OC[C@H]1Cc1ccccc1`, the composite z-score turned out to be 0.545.
`CC(C)N1C(=O)C[C@@](C(=O)NCCCN(C)C)(c2ccc([N+](=O)[O-])cc2)[C@H]1c1ccc(CO)cc1`: the composite z-score is -0.438.
As for `COC(=O)C(CC#Cc1ccc2c(c1)[C@]1(C(=O)N2)[C@H](C(=O)N2CCN(c3ncccn3)CC2)[C@H]2C(=O)O[C@H](c3ccccc3)[C@H](c3ccccc3)N2[C@@H]1c1ccc(OCCO)cc1)C(=O)OC`, the figure is 0.839.
With `CN(C)CCCNC(=O)[C@@]1(C)c2ccccc2C(=O)N(Cc2ccccc2)[C@H]1c1ccc(CO)cc1`, the composite z-score is -0.157.
`CC(C)C(=C=CC[C@H](O)c1cccc(OCCO)c1)C[C@H](O)c1cc(Cl)cc(Cl)c1O` displayed a composite z-score of 0.155.
Consider `COCCCNC(=O)[C@@]1(Cc2ccccc2N=[N+]=[N-])N=C(c2ccc(OCCCO)cc2)O[C@H]1c1ccccc1`, for which the composite z-score was -0.394.
Take `COc1ccc([Si](C)(C)[C@@H]2[C@@H](CC(=O)N3Cc4ccccc4C[C@H]3CO)O[C@]3(C(=O)N(Cc4cccc(N5C(=O)c6cccc7cccc5c67)c4)c4ccccc43)[C@H]2C)cc1`: the composite z-score came to 0.98.
As for `COc1ccc([Si](C)(C)[C@@H]2[C@@H](CC(=O)N(CCO)Cc3ccccc3)O[C@]3(C(=O)N(Cc4cccc(N5CCOC5=O)c4)c4ccccc43)[C@H]2C)cc1`, the figure is 0.538; as for `CC(=O)c1ccc(C(O)C2C=CC3C(=O)N(c4ccccc4)C(=O)C3N2Nc2ccc(C#N)cc2)cc1` (stereo not drawn), 0.0172.
In the case of `COC1OC[C@]2(C)[C@H]3C4=C(CN2C(=O)OC(C)(C)C)[C@H](C)C(CO)C(CO)C4CC[C@@H]13` (stereo partly drawn) it was -0.134.
For `COCCCNC(=O)[C@@]1(Cc2ccccc2CN=[N+]=[N-])N=C(c2ccc(OCCCO)cc2)O[C@H]1c1ccccc1`, the composite z-score was -0.0313.
The compound `COc1cc(CO)cc(I)c1O[C@H]1C=C(C(=O)NCCO)C[C@@H](NCc2ccc(F)cc2)[C@@H]1O` returned a composite z-score of 0.275.
Turning to `C=CCC(OC(C)=O)[C@@H]1[C@@H](N(Cc2cccc3ccccc23)C(=O)Cc2ccc(F)cc2)c2cc(OCCCO)ccc2N1C(=O)c1ccc2ccccc2n1` (stereo partly drawn), the composite z-score turned out to be 0.226.
`[N-]=[N+]=Nc1ccccc1[C@H]1OC(c2ccc(OCCCO)cc2)=N[C@@]1(Cc1ccccc1)C(=O)N1CCCCC1` registered a composite z-score of 0.346.
Regarding `O=C(NCc1ccccc1)[C@@H]1c2ccccc2C(=O)N(Cc2ccccc2C(F)(F)F)[C@H]1c1ccc(CO)cc1`, the composite z-score was -0.948.
For the compound `CC=CC(O)C1C=CC2C(=O)N(c3ccccc3)C(=O)C2N1Nc1ccccc1F` (stereo not drawn), the composite z-score is -0.0207.
The compound `O=C1O[C@H](c2ccccc2)[C@H](c2ccccc2)N2[C@H]1[C@@H](C(=O)O)[C@]1(C(=O)Nc3ccc(C#CC4=CCCCC4)cc31)[C@H]2c1ccc(O)cc1` had a composite z-score of 0.658.
Compound `C=CCOC(=O)[C@H]1[C@@H]2C(=O)O[C@@H](c3ccccc3)[C@@H](c3ccccc3)N2[C@@H](c2ccc(OCCOC(=O)[C@@H]3C[C@@H]4C(=O)N5CCC[C@H]5C(=O)N4[C@@H]3c3ccc(O)cc3)cc2)[C@]12C(=O)Nc1ccc(I)cc12` gave a composite z-score of 0.621.
As for `CCCC[C@@H]1C[C@H]1[C@@H](NC(=O)c1ccccc1)c1ccc(C(F)(F)F)cc1`, the figure is -1.06; as for `C=C(C)c1cc2c(c(CCCCCC)n1)[Si](C(C)C)(C(C)C)OC2`, -1.08.
Take `COC(=O)[C@@]1(Cc2ccc(OC)cc2)[C@@H]2C(=CC(=O)[C@H]2CC(=O)C(=O)N(C)C)CN1C(=O)c1ccccc1`: the composite z-score is -0.195.
As to `COC(=O)c1cn(C[C@@H](Cc2ccccc2)NC(=O)N[C@H](CO)CCc2oc(C(C)=O)c(C(=O)OC)c2C(=O)OC)nn1`, the composite z-score was found to be 0.993.
In the case of `COCCOC(=O)N1C(=O)[C@@]2(c3cc(C#CC4(O)CCCCCC4)ccc31)[C@H](c1ccc(O)cc1)N1[C@H](c3ccccc3)[C@H](c3ccccc3)OC(=O)[C@H]1[C@@H]2C(=O)NC[C@H](O)c1ccccc1` it was 0.951; in that of `C=C(C)C1CCC(C(O)C2C=CC3C(=O)N(C)C(=O)C3N2N2CCCCC2)CC1` (stereo not drawn), 0.67; in that of `CC(C)(C)N1CC=CC23O[C@@H]4C=CCOC(=O)[C@@H]4[C@H]2C(=O)N(CCCCCCO)[C@@H]3C1=O` (stereo partly drawn), -0.84.
